Laboratory results as given in PubChem BioAssay (EPA / NIEHS).
Values joined by “and” are separate entries in the source; they are usually repeats but may differ in a detail not shown here. Equal values may be shown once. The source holds several records for some structures; these can differ, active in one and inactive in another. Active and inactive are the calls of the source. How the source made its calls: active means hit-call score of the fitted dose curve at least 0.9, where 1 is the maximum; inactive means score below 0.9.

Assay: ATG_TA_CIS: Attagene CIS-FACTORIAL HepG2 Assay for human TA Basal Promoter (AID 2282964)
Settings: HepG2 Attagene CIS-factorial TA basal promoter reporter; actives raise or lower the signal
Procedure, shortened: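 Multiplexed mRNA reporter assay, HepG2, 24 h. Reporter cDNA amplified, 6-FAM primer-extended, HpaI-cut, CE-sized; DMSO = negative control and baseline.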

Row | SMILES | outcome | AC50
1 | Sc1ccccc1 | inactive | –
2 | O=C(O)C(F)(F)C(F)(F)C(F)(F)C(F)(F)C(F)(F)C(F)(F)C(F)(F)C(F)(F)F | inactive | 50 µM (active)
3 | CCC(=O)O[C@H]1CC[C@H]2[C@@H]3CCC4=CC(=O)CC[C@]4(C)[C@H]3CC[C@]12C | inactive | 100 µM (active) and 129 µM (active)
4 | CC#Cc1cc(C)nc(Nc2ccccc2)n1 | – | 100 µM (active)
5 | CN(C)CCO | inactive | –
6 | ClC1=C(Cl)[C@]2(Cl)[C@@H]3[C@@H]4C[C@@H]([C@H]5O[C@@H]45)[C@@H]3[C@@]1(Cl)C2(Cl)Cl | inactive | –
7 | ClC(Cl)=C(c1ccc(Cl)cc1)c1ccc(Cl)cc1 | inactive | –
8 | CC(C)(c1ccccc1)c1ccc(O)cc1 | inactive | 54 µM (active)
9 | CCOCCOC(C)=O | inactive | –
10 | Oc1ccc(Cl)cc1Cl | inactive | –
11 | Clc1ccc(Cl)cc1 | inactive | –
12 | O=C(O)C(F)(F)C(F)(F)C(F)(F)C(F)(F)C(F)(F)C(F)(F)C(F)(F)C(F)(F)C(F)(F)F | inactive | –
13 | O=C(N[C@H]1CN2CCC1CC2)c1cc2ccoc2cn1 | inactive | –
14 | Cc1cccc([N+](=O)[O-])c1 | inactive | –
15 | Cc1ccc(O)c(C)c1 | inactive | –
16 | Cc1cccc(C)c1N | inactive | –
17 | c1cc2ccc3cccc4ccc(c1)c2c34 | inactive | –

Row | SMILES | outcome | AC50
18 | C1CC2OC2CC1C1CO1 (stereo not given) | inactive | –
19 | Cc1cc2c3c(c1)C(c1ccccc1)=N[C@@H](NC(=O)c1ccncc1)C(=O)N3CC2 | – | 100 µM (active)
20 | NS(=O)(=O)C(F)(F)C(F)(F)C(F)(F)C(F)(F)C(F)(F)C(F)(F)C(F)(F)C(F)(F)F | inactive | –
21 | CCCCCCCCCC[N+](C)(C)CCCCCCCCCC | inactive | –
22 | CCCCCCCCOC(=O)c1ccccc1C(=O)OCCCCCCCC | inactive | –
23 | CCSC(=O)N(CC)C1CCCCC1 | inactive | –
24 | CCCN(CCC)N=O | inactive | –
25 | C=CC(N)=O | inactive | –
26 | Clc1ccc(C(c2ccccc2Cl)C(Cl)(Cl)Cl)cc1 (stereo not given) | inactive | 45.3 µM (active)
27 | Nn1cnnc1 | inactive | –
28 | CCC(C)(CC)c1cc(NC(=O)c2c(OC)cccc2OC)on1 | inactive | –
29 | Oc1c(Cl)c(Cl)c(Cl)c(Cl)c1Cl | inactive | 17.1 µM (active)
30 | CC(C)(O)C(=O)Nc1ccc([N+](=O)[O-])c(C(F)(F)F)c1 | inactive | –
31 | Cc1ccccc1CO[C@@H]1C[C@@]2(C(C)C)CC[C@]1(C)O2 | inactive | –
32 | Cc1cc(O)ccc1Cl | inactive | –
33 | CC(c1ccc(O)cc1)(c1ccc(O)cc1)c1ccc(O)cc1 | – | 17.3 µM (active)

Assay: ATG_TCF_b_cat_CIS: Attagene CIS-FACTORIAL HepG2 Assay for human T-Cell-Factor with beta-catenin (TCF/b-cat) (AID 2282965)
Settings: HepG2 TCF/beta-catenin cis-reporter transcription, actives raise or lower the signal
Procedure, shortened: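 HepG2, transient MRTU transfection, cis-element-driven reporters (endogenous TFs). 24 h compound exposure. Readout: reporter mRNA by RT-PCR + 6-FAM primer extension, HpaI digest, capillary electrophoresis. Gain/loss fit vs DMSO baseline.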

Row | SMILES | outcome | AC50
34 | Sc1ccccc1 | inactive | –
35 | O=C(O)C(F)(F)C(F)(F)C(F)(F)C(F)(F)C(F)(F)C(F)(F)C(F)(F)C(F)(F)F | – | 33.4 µM (active) and 150 µM (active) and 50 µM (active)
36 | CCC(=O)O[C@H]1CC[C@H]2[C@@H]3CCC4=CC(=O)CC[C@]4(C)[C@H]3CC[C@]12C | inactive | 100 µM (active) and 92.5 µM (active)
37 | CC#Cc1cc(C)nc(Nc2ccccc2)n1 | – | 41.8 µM (active)
38 | CN(C)CCO | inactive | –
39 | ClC1=C(Cl)[C@]2(Cl)[C@@H]3[C@@H]4C[C@@H]([C@H]5O[C@@H]45)[C@@H]3[C@@]1(Cl)C2(Cl)Cl | – | 56.2 µM (active)
40 | ClC(Cl)=C(c1ccc(Cl)cc1)c1ccc(Cl)cc1 | inactive | –
41 | CC(C)(c1ccccc1)c1ccc(O)cc1 | inactive | 39.9 µM (active) and 54.5 µM (active)
42 | CCOCCOC(C)=O | inactive | –
43 | Oc1ccc(Cl)cc1Cl | inactive | –
44 | Clc1ccc(Cl)cc1 | inactive | –
45 | O=C(O)C(F)(F)C(F)(F)C(F)(F)C(F)(F)C(F)(F)C(F)(F)C(F)(F)C(F)(F)C(F)(F)F | – | 45 µM (active) and 35.7 µM (active) and 14.7 µM (active)
46 | O=C(N[C@H]1CN2CCC1CC2)c1cc2ccoc2cn1 | inactive | –
47 | Cc1cccc([N+](=O)[O-])c1 | inactive | –
48 | Cc1ccc(O)c(C)c1 | – | 168 µM (active)
49 | Cc1cccc(C)c1N | inactive | –
50 | c1cc2ccc3cccc4ccc(c1)c2c34 | inactive | –

Row | SMILES | outcome | AC50
51 | C1CC2OC2CC1C1CO1 (stereo not given) | inactive | –
52 | Cc1cc2c3c(c1)C(c1ccccc1)=N[C@@H](NC(=O)c1ccncc1)C(=O)N3CC2 | – | 35.8 µM (active)
53 | NS(=O)(=O)C(F)(F)C(F)(F)C(F)(F)C(F)(F)C(F)(F)C(F)(F)C(F)(F)C(F)(F)F | inactive | 150 µM (active)
54 | CCCCCCCCCC[N+](C)(C)CCCCCCCCCC | – | 11 µM (active)
55 | CCCCCCCCOC(=O)c1ccccc1C(=O)OCCCCCCCC | inactive | –
56 | CCSC(=O)N(CC)C1CCCCC1 | inactive | –
57 | CCCN(CCC)N=O | inactive | –
58 | C=CC(N)=O | inactive | –
59 | Clc1ccc(C(c2ccccc2Cl)C(Cl)(Cl)Cl)cc1 (stereo not given) | inactive | –
60 | Nn1cnnc1 | inactive | –
61 | CCC(C)(CC)c1cc(NC(=O)c2c(OC)cccc2OC)on1 | inactive | –
62 | Oc1c(Cl)c(Cl)c(Cl)c(Cl)c1Cl | inactive | 11.8 µM (active)
63 | CC(C)(O)C(=O)Nc1ccc([N+](=O)[O-])c(C(F)(F)F)c1 | inactive | –
64 | Cc1ccccc1CO[C@@H]1C[C@@]2(C(C)C)CC[C@]1(C)O2 | inactive | –
65 | Cc1cc(O)ccc1Cl | inactive | –
66 | CC(c1ccc(O)cc1)(c1ccc(O)cc1)c1ccc(O)cc1 | – | 11.9 µM (active)
